# From PubChem
# ELG1 DNA repair: qHTS screen for small molecules that inhibit ELG1-dependent DNA repair in human embryonic kidney (HEK293T) cells expressing luciferase-tagged ELG1. hit rate 2.3% among 330,000. Potency, µM (titrated, usually from 46.1 µM), for inactives: at the top dose activity change, negative = inhibition, most hits filed as inhibitors. HEK293T ELG1-luciferase reporter, luminescence, 16 h; DNA damage induced by 5-fluorouridine. AID 504467, 2011; note: potency is the fitted concentration of half-maximal effect; nearly all actives have a fitted effect of over 55% in size
#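 Luminescence from the luciferase reporter, measured 30 min after ONE-Glo reagent at room temperature, was the read-out. Beforehand, 2,000 cells per well were exposed for 16 hr at 37 °C to 5-fluorouridine together with compound or vehicle.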
# HT1080-NT tox: qHTS for induction of synthetic lethality in tumor cells producing 2HG: qHTS for the HT-1080-NT fibrosarcoma cell line; HT-1080-NT fibrosarcoma viability, CellTiter-Glo ATP luminescence, 48 h; Potency, µM (titrated, usually from 46.1 µM), for the others: top-dose activity, negative = less viability, most hits filed as cytotoxic; hit rate 1.6% among 360,000;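 note: NT is the 2HG producing partner of a matched IDH1 knockdown line; potency is the fitted concentration of half-maximal effect; 0% = DMSO-treated cells and -100% = media-only wells without cells; nearly all actives have a fitted effect of over 55% in size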
#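 Viability by CellTiter-Glo luminescence after 48 h compound exposure at 37C of HT-1080-NT cells (750/well, RPMI, 5% FBS). % activity scaled between DMSO wells and medium-only wells, then curve-fitted and categorized by curve class.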
# DT40 TDP1 no CPT: qHTS for Inhibitors of human tyrosyl-DNA phosphodiesterase 1 (TDP1): qHTS in cells in absence of CPT; DT40 Tdp1-/- hTDP1 cells, no CPT, ATP luminescence, 48 h; Potency, µM (doses to about 46.2 µM), without a hit: at the top dose activity change, negative = growth inhibition, hits mostly inhibitors; hit rate 15% among 420,000; AID 686978, 2013; note: potency is the fitted concentration of half-maximal effect; nearly all actives have a fitted effect of over 55% in size
#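 Chicken DT40 Tdp1-/- cells complemented with human TDP1, screened without camptothecin (DMSO vehicle only), 400 cells/well. Compounds pin-transferred, cells incubated at 37 °C for at least 48 hr. Growth read as ATP-dependent luminescence (CellTiter-Glo, 30 min at RT).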
# HT1080 IDH1KD tx: qHTS for induction of synthetic lethality in tumor cells producing 2HG: qHTS for the HT-1080-IDH1KD cell line | HT-1080 IDH1 knockdown viability, ATP luminescence, 48 h | Potency, µM (top dose mostly 46.1 µM), for inactives: at the top dose activity, negative = toxicity, hits mostly cytotoxic | hit rate 2% among 360,000;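 note: potency is the fitted concentration of half-maximal effect; 0% = DMSO wells and -100% = cell-free medium wells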
#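 % activity derives from luminescence (CellTiter-Glo), normalised to DMSO and no-cell wells. HT-1080-IDH1KD cells, 750/well, had 48 h compound exposure at 37 °C.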
# TDP1 cell CPT: qHTS for Inhibitors of human tyrosyl-DNA phosphodiesterase 1 (TDP1): qHTS in cells in presence of CPT; chicken DT40 Tdp1-/-;hTDP1 cells + 20 nM CPT, ATP luminescence, 48 h; Potency, µM (highest dose often 46.2 µM), for inactives: at the top dose activity change, negative = growth inhibition, hits mostly inhibitors; hit rate 12% among 420,000; note: potency is the fitted concentration of half-maximal effect; nearly all actives have a fitted effect of over 55% in size
#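 Chicken DT40 Tdp1-/- cells complemented with human TDP1, 400 cells/well, exposed to compounds plus 20 nM camptothecin for at least 48 h at 37 C; viability read as ATP content by CellTiter-Glo luminescence.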
# IL1B secr inh: qHTS for Inhibitors of Inflammasome Signaling: IL-1-beta AlphaLISA Primary Screen | THP-1 LPS/ATP IL-1B secretion, AlphaLISA, 16 h; hits give low values | activity change, % at 57.5 µM | hit rate 4.7% among 360,000 | AID 743279, 2014; in the data active = activity change below about -50%; inconclusive = mostly about -30% to -49%
#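 THP-1 cells pretreated 1 hr with compounds (up to 57.5 uM final), then stimulated with LPS (250 ng/mL final) plus ATP (1.25 mM final); secreted IL-1B measured by AlphaLISA after 16 hr, decreased signal indicating inhibition.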
# * marks the source's active call; other numbers are inactive results; ? = inconclusive; / = no result shown; [ ] = remark or other dose. Only some compounds are listed: those with a hit (about 19% of all), similar ones and a draw of the others. Unless noted, calls come from the whole dose curve; as a rule, active = well fitted curve in the direction sought with a large enough effect; inconclusive = small, poorly fitted or top-dose-only effect, or another doubt; inactive = no such curve, though single readings can be large; an effect the other way counts as inactive or inconclusive. Unless noted, % is set by controls: 0 for no effect and ±100 for the full control effect.
SMILES,ELG1 DNA repair,HT1080-NT tox,DT40 TDP1 no CPT,HT1080 IDH1KD tx,TDP1 cell CPT,IL1B secr inh
COc1ccc(C(C)(NC(C)=O)c2nc(-c3cccc(C#N)c3)cs2)cc1 (stereo unspecified),/,3%,16µM*,4%,15µM*,1
CCOC(=O)c1cccc(C2=CC(=O)C[C@H](c3ccc(OC)c(OC)c3)C2)c1,?,-2%,?,-7%,?,100
O=C(C1CCN(S(=O)(=O)Cc2ccccc2)CC1)N1CCN(c2ccccc2F)CC1,/,/,-27%,/,?,/
COc1ccc(-c2nn(C)c(=O)c3ccccc23)cc1NC(=O)COc1ccc(C)cc1,?,-5%,18µM*,-14%,23µM*,-11
O=C(Nc1cccc(-c2nn[nH]n2)c1)c1csc2c1CCCC2,21%,-1%,-7%,-4%,-2%,4
Cn1c(/C(C#N)=C(\O)c2ccccc2Cl)nc2ccccc21,/,0%,-22%,-1%,15%,-19
O=C(c1csnn1)N1CCC2(CC1)CCN(c1ccccn1)CC2,/,/,?,/,-11%,/
CN(Cc1cccnc1)C(=O)c1cc(COc2ccc3c(c2)CCCC3)on1,?,-17%,?,-18%,?,0
COc1ccccc1[C@H]1C(c2ccc(F)cc2)=NN(c2ccccc2)[C@@H]1CO,-6%,-19%,?,?,18µM*,-13
N=c1c2c(-c3ccccc3)c(-c3ccccc3)n(Cc3ccco3)c2ncn1CCO,-3%,18µM*,6.5µM*,18µM*,7.3µM*,?
O=C(NCCC(=O)N(CCc1ccccc1)Cc1ccccc1)c1ccc([N+](=O)[O-])cc1,-14%,-6%,23µM*,-4%,?,-14
CC(C)c1cccc(-c2csc(C(C)(O)c3cccc(F)c3)n2)c1 (stereo unspecified),/,-5%,?,?,21µM*,-21
Cc1oc2c(CN3CCCC3)c(O)ccc2c(=O)c1-c1ccccc1,8%,1%,-8%,-19%,-21%,12
O=C(c1ccc(CSCc2ccccc2F)o1)N1CCN(c2ccc(N3CCOCC3)nn2)CC1,18µM*,0%,?,0%,?,15
CN(CCc1ccccc1)C(=O)c1cccc(NC(=O)Cc2cccc([N+](=O)[O-])c2)c1,23µM*,-1%,?,-7%,?,?
O=C(Nc1cccc(-c2ccc(F)cc2)c1)C1CCCN(C(=O)c2cscn2)C1 (stereo unspecified),1%,-4%,?,3%,13µM*,18
CS(=O)(=O)N(CC(=O)N/N=C/c1ccco1)c1ccccc1Br,1%,20%,-4%,11%,-13%,0
Cn1c(=O)c2c(nc(NCc3ccccc3)n2Cc2ccccc2)n(C)c1=O,/,/,4.1µM*,/,8.2µM*,/
COC(=O)C1=C(C)N(Cc2ccccc2)C(=S)N[C@H]1c1ccccc1,0%,-3%,?,-16%,?,-13
COc1ccccc1CNC(=O)c1ccc2nc(CCc3ccccc3)oc2c1,/,/,-26%,/,?,/
Cc1nn(C(C)C(=O)NCc2cccc(F)c2)c(=O)c2c1sc1ccccc12 (stereo unspecified),/,/,?,/,-5%,/
Cc1oc2ccc(O)c(CN3CCCCCC3)c2c1C(=O)Nc1cccc(C(F)(F)F)c1,/,/,5.2µM*,/,3.7µM*,/
CCOC(=O)C1(CC2CCCCO2)CCN(C(=O)Nc2ccc(C(=O)OC)cc2)CC1 (stereo unspecified),-14%,0%,?,-3%,?,-3
CCOC(=O)C1CCCCN1Cc1nc(N2CCN(C(C)=O)CC2)c2ccccc2n1 (stereo unspecified),/,/,-28%,/,-6%[9.04 µM],/
CC(=O)Oc1cccc(/C=c2\sc3nc(-c4ccco4)nn3c2=O)c1,?,-1%,16µM*,-2%,?,?
SMILES,ELG1 DNA repair,HT1080-NT tox,DT40 TDP1 no CPT,HT1080 IDH1KD tx,TDP1 cell CPT,IL1B secr inh
CCc1nc2ccc(C(=O)NCc3ccc4c(c3)OCO4)cn2c1N(C)Cc1cccs1,/,-18%,16µM*,-29%,?,?
CCCC(C(=O)NNC(=O)c1cc(C)oc1C)c1ccccc1 (stereo unspecified),?,0%,-24%,16%,-7%,1
COc1ccc2c(c1)C(=O)CC2,/,/,-2%,/,-6%,/
COC(=O)[C@@]12CCCN1[C@H](c1ccc(-c3cccc(Cl)c3)cc1)[C@H]1C(=O)N(C)C(=O)[C@H]12,?,-5%,9.2µM*,-9%,23µM*,-1
O=C(c1ccccc1F)N(Cc1cc2cc3c(cc2nc1N1CCOCC1)CCC3)CC1CCCO1 (stereo unspecified),/,/,?,/,-10%[9.04 µM],/
CCCCN(C)c1c(C)nc2ccc(C(=O)NCCc3c[nH]c4ccccc34)cn12,/,?,?,?,?,-17
COc1ccc(C)cc1Nc1n[n+](C)c(-c2c3ccccc3cc3ccccc23)s1,-7%,10%,-7%,1%,-20%,-11
NS(=O)(=O)c1ccc(NC(=O)COC(=O)COc2ccccc2)cc1,-7%,-9%,-11%,3%,-8%,10
COc1ccc(NC(=O)c2cc3c(-c4ccc(OC)c(OC)c4)nn(C)c3s2)cc1OC,1.6µM*,?,21µM*,?,18µM*,?
Cc1cc(CNC(=O)c2cccc([N+](=O)[O-])c2C)c2ccccc2n1,?,-29%,12µM*,-21%,10µM*,-10
CN1CCc2c(sc3c2C(=O)NC(c2ccco2)N3)C1 (stereo unspecified),18%,1%,-2%,-5%,-16%,-2
CCn1nc(-c2ccc(C)cc2)nc2c(=O)n(C)c(=O)nc1-2,/,/,2.2µM*,/,1.6µM*,/
COCCN1C(=O)C(CC(=O)Nc2ccccc2)SC1=Nc1ccc(OC)cc1 (stereo unspecified),?,-13%,-13%,-13%,-6%,8
CCCc1ccc(OC(=O)CSc2nnc(-c3cccs3)o2)cc1,/,/,12%,/,-10%,/
Cc1ccc2[nH]c(CSc3nnc(NC(=O)COc4ccccc4)s3)cc(=O)c2c1,/,/,-10%,/,-23%,/
NCC(O)(c1ccc(Cl)cc1)c1ccc(Cl)cc1,-15%,-24%,10µM*,1%,16µM*,-56*
